HSV replic up: enhancers of HSV replication in host cells, fold increase, host cell viability; HSV replication augmentation in cells; 220,000 tested, 0.005% active; maximum fold increase; in the data active = maximum fold increase above about 1.5; tested in PC3 cells
Furin inhibitor: human furin inhibitors, primary screen, biochemical, fluorescence intensity. 220,000 tested, 0.061% active. inhibition, % at 20 µM or 30 µM. purified furin, fluorogenic substrate cleavage. AID 463115, 2010; in the data active = inhibition above about 25%
PGE2 EP2 inh: human EP2 receptor antagonists, primary screen, TR-FRET cAMP, C6 glioma cells. Prostaglandin E2 receptor EP2 subtype (Homo sapiens), P43116. C6 glioma cells expressing human EP2; cells stimulated with saturating PGE2. inhibition, % at 25 µM. 260,000 tested, 0.52% active. AID 1422, 2008;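 active = percent inhibition above 40 after rounding to a whole number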;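 also: rat C6 glioma host cells with rolipram phosphodiesterase inhibitor present; the protocol text gives 20 µM as final concentration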
Target sequence (P43116 whole entry, looked up): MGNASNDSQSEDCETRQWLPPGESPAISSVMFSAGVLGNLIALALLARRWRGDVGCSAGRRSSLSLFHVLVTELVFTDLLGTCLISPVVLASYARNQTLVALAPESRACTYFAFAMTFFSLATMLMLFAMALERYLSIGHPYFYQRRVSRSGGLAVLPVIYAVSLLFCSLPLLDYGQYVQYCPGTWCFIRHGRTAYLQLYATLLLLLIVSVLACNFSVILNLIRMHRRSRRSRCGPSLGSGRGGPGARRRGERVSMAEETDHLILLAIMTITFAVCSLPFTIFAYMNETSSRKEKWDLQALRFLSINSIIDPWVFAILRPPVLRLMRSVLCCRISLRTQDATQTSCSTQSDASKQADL
NCF1 inh: p47phox/p22phox peptide binding inhibitors, primary screen, biochemical, uHTS, NADPH oxidase regulatory subunit | AID 1274, 2008 | fluorescence polarization, 2 h | inhibition, % at 24.7 µM | 220,000 tested, 0.53% active | Neutrophil cytosol factor 1 (Homo sapiens), P14598;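 active = inhibition above about 30%, limit read from the data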;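 also: 0% = p47phox with labelled peptide and 100% = labelled peptide alone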
Wee1 degr inh: Wee1 degradation inhibitors, primary screen, cell-based, HeLa, Wee1K328M-luciferase, luminescence; Wee1-like protein kinase (Homo sapiens), P30291; HeLa Luc-Wee1K328M stability; 100% = proteasome inhibitor MG132 effect; reporter increase, % at 5 µM; 220,000 tested, 1.2% active; AID 1321, 2008;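 active = activation above the mean of all tested compounds plus 3 SD, set per screening run, cut at about 8.8% in these data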;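 also: cells exposed to compound for 20 h before luminescence read; 0% = DMSO alone and 100% = MG132 at 30 µM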
EP2 mod: EP2 receptor modulators, cAMP readout, primary screen, cell-based, HTRF cAMP, PGE2 stimulation; Prostaglandin E2 receptor EP2 subtype (Homo sapiens), P43116; EP2-expressing cells, cAMP HTRF FRET, PGE2 co-stimulation; induction, % at 25 µM; 260,000 tested, 0.83% active; AID 940, 2007;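 active = compounds whose cAMP rise, as percent of the full-agonist control response, exceeds 60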;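 also: rat C6 glioma line stably carrying human EP2 under a CMV promoter; the protocol text gives 20 µM as final concentration; 100% = response of wells given 1 µM PGE2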
An asterisk follows results filed as active; ! = a repeat was not active. Rows were chosen to be rich in hits. Some 2.8% of all compounds tested hit in one or more screens of this group.

Results for CCCc1nn2c(=O)c(C(c3ccc(C)cc3)c3c(O)nc4sc(CCC)nn4c3=O)c(O)nc2s1 ?
HSV replic up: inactive; Furin inhibitor: -8.1; PGE2 EP2 inh: 11.3; NCF1 inh: 148.6*; Wee1 degr inh: 4.5; EP2 mod: -10.8

How did Cc1ccccc1C(=O)Nc1ccc(N2CCCC2)cc1 do in these assays?
HSV replic up: inactive; Furin inhibitor: -9.2; PGE2 EP2 inh: 14.5; NCF1 inh: 6.9; Wee1 degr inh: 10.4*; EP2 mod: -65.5

Results for COc1ccccc1C(=O)Nc1ccc(Cc2ccncc2)cc1 ?
HSV replic up: inactive; Furin inhibitor: -22.0; PGE2 EP2 inh: 10.1; NCF1 inh: -0.5; Wee1 degr inh: 1.0; EP2 mod: -57.9

What do the screens show for `COc1ccc(C(O)CN2CCC3(CC2)CC(O)c2cc(F)ccc2O3)cc1` (centres undefined)?
PGE2 EP2 inh: 6.2; EP2 mod: -55.8

Results for CC(C)n1c(=O)[nH]c2c(C(N)=O)nc(-c3ccc4ncccc4c3)nc21 ?
PGE2 EP2 inh: 4.4; EP2 mod: -11.0

What do the screens show for `COc1ccc(-n2c(C)c(C(=O)O)c3cc(OC)c4ccccc4c32)cc1`?
HSV replic up: inactive; Furin inhibitor: -20.9; PGE2 EP2 inh: 6.9; NCF1 inh: -8.7; Wee1 degr inh: -0.3; EP2 mod: 69.7*

Results for CCOC(=O)c1cc2c(ccn2C)n1CC(=O)N(Cc1ccccc1)c1ccccc1 ?
HSV replic up: inactive; Furin inhibitor: -1.7; PGE2 EP2 inh: 8.3; NCF1 inh: -30.6; Wee1 degr inh: 0.2; EP2 mod: 59.2

Results for COc1ccc(Cn2nnnc2C(c2cc3ccc(OC)cc3[nH]c2=O)N(C)C2CCCCC2)cc1 (centres undefined) ?
PGE2 EP2 inh: 8.5; EP2 mod: -18.0

What do the screens show for `CCNC(=O)c1c(NC(=O)c2cc(-c3cc(C)ccc3O)n[nH]2)sc2c1CCCC2`?
HSV replic up: inactive; Furin inhibitor: -31.4; PGE2 EP2 inh: 2.0; NCF1 inh: 52.4*; Wee1 degr inh: 6.2; EP2 mod: -12.3

What do the screens show for `CCc1ccc(NC(=O)CSc2nnc(-c3ccoc3C)n2CCOC)cc1`?
PGE2 EP2 inh: 9.2; EP2 mod: 6.2

How did Cc1[nH]c2ccccc2c1-c1cc(-c2cc(-c3c(C)[nH]c4ccccc34)on2)no1 do in these assays?
PGE2 EP2 inh: 47.1*; EP2 mod: -23.1

Results for N=C1/C(=C\c2ccc(-c3cccc(C(=O)O)c3)o2)C(=O)N=C2SC=C(c3ccccc3)N12 ?
HSV replic up: inactive; Furin inhibitor: -2.8; PGE2 EP2 inh: 59.0*; NCF1 inh: -38.2; Wee1 degr inh: 5.8; EP2 mod: -49.8

What do the screens show for `CCCSc1nc2c(c(=O)[nH]c(=O)n2C)n1C/C=C(/C)Cl`?
PGE2 EP2 inh: 11.7; EP2 mod: 59.2

How did O=C(NC(CO)(CO)CO)c1coc(=O)c(Br)c1 do in these assays?
HSV replic up: inactive; Furin inhibitor: 7.2; PGE2 EP2 inh: 4.7; NCF1 inh: -1.7; Wee1 degr inh: 3.0; EP2 mod: 16.1

Results for CCN(Cc1ccccc1)c1ccc(/C=N/N=C(N)N)cc1 ?
HSV replic up: inactive; Furin inhibitor: -25.3; PGE2 EP2 inh: 12.1; NCF1 inh: 47.0*; Wee1 degr inh: -1.5; EP2 mod: -81.9

How did CC(C)n1c(=O)oc2cc(S(=O)(=O)NC3(c4ccc(Cl)cc4)CCC3)ccc21 do in these assays?
PGE2 EP2 inh: 4.0; EP2 mod: 10.9

Results for COC(=O)c1ccccc1NC(=O)COc1ccccc1 ?
HSV replic up: inactive; Furin inhibitor: -11.2; PGE2 EP2 inh: 7.6; NCF1 inh: -12.7; Wee1 degr inh: 13.0*; EP2 mod: 27.4

How did Cc1cccc(N2CCN(C(c3cc4cccc(C)c4[nH]c3=O)c3nnnn3C(C)(C)C)CC2)c1C (centres undefined) do in these assays?
PGE2 EP2 inh: 12.8; EP2 mod: 14.8

Results for Nc1ccc(C(=O)Nc2nc3ccccc3s2)cc1 ?
HSV replic up: inactive; Furin inhibitor: -6.0; PGE2 EP2 inh: 23.8; NCF1 inh: -24.9; Wee1 degr inh: 8.9*; EP2 mod: -13.0

What do the screens show for `COC(=O)C1=C2SCC(=O)N2C(N)=C(C#N)C1`?
HSV replic up: inactive; Furin inhibitor: -23.3; PGE2 EP2 inh: 7.5; NCF1 inh: -11.3; Wee1 degr inh: 11.8*; EP2 mod: 4.1

Results for O=c1n(CCO)c(=O)n(CCCl)c(=O)n1CCO ?
PGE2 EP2 inh: 16.4; EP2 mod: -2.0

What do the screens show for `CC(=O)CSc1nc(C)cc(C)c1C#N`?
PGE2 EP2 inh: 10.6; EP2 mod: -6.2

How did O=C(Nc1ccc2nn(-c3ccccc3)nc2c1)c1ccco1 do in these assays?
HSV replic up: inactive; Furin inhibitor: -22.2; PGE2 EP2 inh: 41.2*!; NCF1 inh: -26.7; Wee1 degr inh: 4.2; EP2 mod: -68.9

How did Cc1ccc(-c2nnc(-n3ncc(C#N)c3N)c3ccccc23)cc1C do in these assays?
HSV replic up: inactive; Furin inhibitor: -18.4; PGE2 EP2 inh: 7.2; NCF1 inh: 42.0*; Wee1 degr inh: 3.5; EP2 mod: 35.8

How did COc1ccc(Oc2nccc(-c3ccc(F)cc3)c2C#N)cc1 do in these assays?
HSV replic up: inactive; Furin inhibitor: -21.3; PGE2 EP2 inh: 8.5; NCF1 inh: 5.0; Wee1 degr inh: 11.9*; EP2 mod: 24.7

What do the screens show for `CCCn1c(SCC(=O)Nc2ccc(C(C)=O)cc2)nnc1-c1ccncc1`?
PGE2 EP2 inh: 5.7; EP2 mod: -41.9

How did CCCn1c(SCC(=O)OCC)nc(C(F)(F)F)cc1=O do in these assays?
HSV replic up: inactive; Furin inhibitor: -12.8; PGE2 EP2 inh: 3.2; NCF1 inh: 0.4; Wee1 degr inh: -1.6; EP2 mod: 21.8

What do the screens show for `CCC(C)NC(=O)CSc1nnc(-c2ccc(Cl)cc2)n1N` (centres undefined)?
HSV replic up: inactive; Furin inhibitor: -20.4; PGE2 EP2 inh: 5.0; NCF1 inh: 53.0*; Wee1 degr inh: -0.5; EP2 mod: 0.6

What do the screens show for `CC(C)(C)C1CCc2c(sc3ncnc(SCC(=O)N4CCOCC4)c23)C1` (centres undefined)?
PGE2 EP2 inh: 9.5; EP2 mod: 24.7

What do the screens show for `COCCNC(=O)Cn1cc(C(=S)N2CCOCC2)c2ccccc21`?
HSV replic up: inactive; Furin inhibitor: -28.6; PGE2 EP2 inh: 23.9; NCF1 inh: -4.9; Wee1 degr inh: 9.8*; EP2 mod: 3.8
